{
  "source": "PubChem BioAssay AID1578",
  "about": "(Sanford-Burnham Center for Chemical Genomics, 2009)",
  "note": "Several values for one entry are separate records, joined by “and”; a condition that tells them apart may be missing. Equal values may be shown once. The whole screen tested about 290,000 compounds, of which about 3,000 (1%) were called active. Only a selection was taken, and actives are over-represented in it overall. A number with no mark means an inactive call. Cut-off read from the data, not from the text of the source: active = inhibition mostly above about 36% (no sharp cut-off); inactive = mostly below about 34%.",
  "data": [
    {"assay": "NOD1 signaling inhibitors, primary screen, cell-based, luminescence, uHTS (AID 1578);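 note: HEK-293T reporter cells stimulated with the NOD1 agonist gamma-tri-DAP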", "details": "NOD1-driven NF-kB luciferase reporter cells, at 4 µM, active compounds read high", "values": [
      {"smiles": "COc1ccc(-c2nc3ccccc3s2)cc1", "inhibition": "-35.3%"},
      {"smiles": "CC(C)(C)c1ccc(-c2cn(-c3ccc(Br)cc3)c3[n+]2CCCS3)cc1", "inhibition": "57.2% (active)"},
      {"smiles": "COc1ccc(/C=C/c2nc3ccccc3n2Cc2ccccc2OC)cc1", "inhibition": "5.5%"},
      {"smiles": "Cc1cc(Cl)ccc1OCC(=O)NCCCCc1ccccc1", "inhibition": "-5.1%"},
      {"smiles": "CC(C)(C)c1ccc(Oc2ccc(N)cc2)cc1", "inhibition": "82% (active)"},
      {"smiles": "C=CCOc1c(Br)cc(/C=C2\\SC(=Nc3ccccc3)NC2=O)cc1OC", "inhibition": "-29.6%"},
      {"smiles": "CC1CCCC(C)N1C(=O)CSc1nc2c(c(=O)n(C)c(=O)n2C)n1C", "note": "(stereo not given)", "inhibition": "-1%"},
      {"smiles": "CCn1c(SCC(=O)N/N=C(\\C)c2ccncc2)nnc1-c1ccccc1", "inhibition": "58.5% (active)"},
      {"smiles": "CN1CCN(c2nc3ccccc3nc2C(C#N)S(=O)(=O)c2ccccc2)CC1", "note": "(stereo not given)", "inhibition": "-5.2%"},
      {"smiles": "CN(C)CCNc1ncnc2ccccc12", "inhibition": "-20.6%"},
      {"smiles": "O=C(CN(Cc1ccco1)C(=O)CNS(=O)(=O)c1ccc(F)cc1)NCCc1ccccc1", "inhibition": "-27.1%"},
      {"smiles": "O=C(O)c1c2c(nc3ccccc13)/C(=C/c1ccc(O)cc1)CC2", "inhibition": "63.5% (active)"},
      {"smiles": "NC(=O)c1ccc(C(=O)N/N=C/c2cccc(Oc3ccccc3)c2)cc1", "inhibition": "-28.7%"},
      {"smiles": "COc1cccc(N2CCN(C(=O)c3cc4cc(Cl)ccc4[nH]3)CC2)c1", "inhibition": "-4.9%"},
      {"smiles": "N#CCOC(=O)[C@H](Cc1ccccc1)N1C(=O)c2ccccc2C1=O", "inhibition": "-3.8%"},
      {"smiles": "CCCSc1nc(SCC(=O)NCc2ccccc2)c2c3c(sc2n1)COC(C)(C)C3", "inhibition": "-25.4%"},
      {"smiles": "N#CC(C(=O)c1ccccc1Cl)=C1SCCCS1", "inhibition": "-2.6%"},
      {"smiles": "Cc1ccc2c(c1)cc(CN(Cc1cccnc1)C(=O)NCc1ccccc1)c1nnnn12", "inhibition": "-2.2%"},
      {"smiles": "N#C/C(=C\\c1cc([N+](=O)[O-])ccc1Cl)C(N)=O", "inhibition": "-44.7%"},
      {"smiles": "COc1cccc(NC(=O)Nc2nc(SC)ns2)c1", "inhibition": "-38%"},
      {"smiles": "Cc1nnc(SCCn2c(N3CCCC(C)C3)nc3c2c(=O)[nH]c(=O)n3C)s1", "note": "(stereo not given)", "inhibition": "-9.1%"},
      {"smiles": "COC(=O)c1ccc(/C(O)=C(\\C#N)c2nc3ccccc3s2)cc1", "inhibition": "29.2%"},
      {"smiles": "COc1ccc(CCn2c(C)cc(C(=O)CSc3nnnn3-c3ccccc3)c2C)cc1OC", "inhibition": "-55.4%"},
      {"smiles": "COc1cccc2cc(C(=O)NCc3ccc(Cl)cc3)c(=N)oc12", "inhibition": "85.8% (active)"},
      {"smiles": "COc1ccc(OCCC(=O)OCC(=O)NC(=O)NC(C)(C)C)cc1", "inhibition": "7%"},
      {"smiles": "CCN1CCN(Cc2ccc(NC(=O)c3ccc(C)c(NC(=O)c4cc(-c5ccc(Br)cc5)n[nH]4)c3)cc2C(F)(F)F)CC1", "inhibition": "-4.1%"},
      {"smiles": "Cc1ccc(C)c(NC(=O)CCN2CCCCC2)c1", "inhibition": "-14.7%"},
      {"smiles": "COC(=O)c1ccc(-n2cncn2)c([N+](=O)[O-])c1", "inhibition": "-23.5%"},
      {"smiles": "Cn1c(=O)c(C(=O)Nc2cnccn2)c(O)c2ccccc21", "inhibition": "-52.8%"},
      {"smiles": "CC(=O)n1cc(CO)c2ccccc21", "inhibition": "-5.2%"},
      {"smiles": "CCOC(=O)C1CCCN(CCC(=O)Nc2cccc(C)c2)C1", "note": "(stereo not given)", "inhibition": "-37.8%"},
      {"smiles": "COCCn1c(C)cc(C2=NNC(=Nc3ccccc3)SC2)c1C", "inhibition": "-63.4%"},
      {"smiles": "CCOc1ccc(NC(=O)c2cnsn2)cc1", "inhibition": "-6.3%"},
      {"smiles": "Cc1csc(NC(=O)c2ccc(=O)[nH]c2)n1", "inhibition": "-4.6%"},
      {"smiles": "O=C(CSc1cccc2cccnc12)N/N=C/c1cccc(O)c1", "inhibition": "-22%"},
      {"smiles": "COc1ccc2nc(C)cc(SCC(=O)O)c2c1", "inhibition": "-24.8% and -30.8%"},
      {"smiles": "C[C@@H](O)C1NC(=O)[C@H](CCCCN)NC(=O)c2cc([N+](=O)[O-])cc(I)c2NCCC[C@@H](C(N)=O)NC1=O", "note": "(stereo not given in full)", "inhibition": "-16%"},
      {"smiles": "CC1(C)CC(N2CCN(c3ccccc3)CC2)=CC(=[N+]2CCCC2)C1", "inhibition": "55%"},
      {"smiles": "CCOC(=O)c1[nH]c(C)c(C(=O)OCC)c1C", "inhibition": "-5.4%"},
      {"smiles": "NC(=O)c1nn(-c2ccc(Oc3ccccc3)cc2)c(=O)cc1O", "inhibition": "-23.2%"},
      {"smiles": "Cc1ccc(NC(=O)C2C3C=CC4(O3)C2C(=O)N(CCCN2CCOCC2)C4C(=O)NC2CCCCC2)cc1Cl", "note": "(stereo not given)", "inhibition": "-35.1%"},
      {"smiles": "C=CCSc1nnc(N2C(=O)C(O)=C(C(=O)c3ccco3)C2c2ccccc2F)s1", "note": "(stereo not given)", "inhibition": "-10.7%"},
      {"smiles": "COc1ccc(-c2oc(NC(=O)c3ccc(C)cc3)c(C#N)c2-c2ccc(OC)cc2)cc1", "inhibition": "-18.9%"},
      {"smiles": "Cc1cc(C(=O)N2CCCC(CCC(=O)N3CCN(c4ccccn4)CC3)C2)c(C)o1", "note": "(stereo not given)", "inhibition": "-25.2%"},
      {"smiles": "[O-][n+]1cccc2c(Br)cc(Br)c(O)c21", "inhibition": "86% (active)"},
      {"smiles": "O=C(CCl)Nc1ccccc1Sc1ccccc1", "inhibition": "21.3%"},
      {"smiles": "Cc1ccc(C(=O)Nc2cnc3ccccc3c2)cc1", "inhibition": "81.8% (active)"},
      {"smiles": "S=C(Nc1ccccc1)N1CCOCCOCCN(C(=S)Nc2ccccc2)CCOCCOCC1", "inhibition": "-11%"},
      {"smiles": "O=C(CSc1nnc(-c2cccnc2)n1Cc1ccco1)Nc1cccc(O)c1", "inhibition": "-18.5%"},
      {"smiles": "CCCOc1ccc(/C=C/C(=O)Nc2ccc([N+](=O)[O-])cc2)cc1", "inhibition": "76.6% (active)"},
      {"smiles": "O=C(Nc1cc(Sc2ccccn2)cc([N+](=O)[O-])c1)c1cccc(Cl)c1", "inhibition": "15.3%"},
      {"smiles": "Cc1ccc(/C=C2/SC(=S)N(CCCC(=O)Nc3cc([N+](=O)[O-])ccc3O)C2=O)cc1", "inhibition": "71.1% (active)"},
      {"smiles": "CN(C)c1nc(/C=C(\\C#N)C(N)=O)c(Cl)n1-c1ccc(F)cc1", "inhibition": "-6.6%"},
      {"smiles": "CCCC(C)c1nc(C(N)=O)c2[nH]c(=O)n(-c3ccc(OC)c(OC)c3)c2n1", "note": "(stereo not given)", "inhibition": "-11.9%"},
      {"smiles": "Cc1ccc(Sc2ccc(NC(=O)CCl)cc2)cc1C", "inhibition": "21.2%"},
      {"smiles": "Cc1ccc(-c2ccc(S(=O)(=O)NCC3CCCO3)cc2)cc1", "note": "(stereo not given)", "inhibition": "47.8%"},
      {"smiles": "Cc1cccc2cc3c(N)c(C(=O)N4CCOCC4)sc3nc12", "inhibition": "-5%"},
      {"smiles": "O=C(NCCNC(=O)c1ccccc1)c1ccccc1", "inhibition": "-9.5%"},
      {"smiles": "O=C(NC1=NCCS1)C1COc2ccccc2O1", "note": "(stereo not given)", "inhibition": "82.7% (active)"},
      {"smiles": "CCOC(=O)N1CCN(C(=O)c2ccc(Cn3c(=S)[nH]c4cc(C(=O)OC)ccc4c3=O)cc2)CC1", "inhibition": "-11%"},
      {"smiles": "O=C(CCCCn1c(=O)[nH]c2ccccc2c1=O)NCCC1=CCCCC1", "inhibition": "-3.1%"},
      {"smiles": "Cc1c(/C=C/C(=O)c2cccs2)cnn1C", "inhibition": "20.7%"},
      {"smiles": "Cc1cc(Br)ccc1NC(=S)N1CCOCC1", "inhibition": "-0.1%"},
      {"smiles": "CCO[C@@H]1OC(C(=O)N2CCOCC2)=C[C@H](C)[C@H]1CCCO", "inhibition": "-28.1%"},
      {"smiles": "CC1CN(C(=O)CN2C(=O)c3ccccc3C2=O)CC(C)O1", "note": "(stereo not given)", "inhibition": "-11.2%"},
      {"smiles": "O=C(OCC(=O)C12CC3CC(CC(C3)C1)C2)c1cnccn1", "inhibition": "-23.7%"},
      {"smiles": "CCC(C)(C)c1ccc(OCC(=O)N(C)C)c(C(C)(C)CC)c1", "inhibition": "26.1%"},
      {"smiles": "COc1cccc(-n2nnc3c(=O)n(CC(=O)N4CCCCC4)cnc32)c1", "inhibition": "-13.7%"},
      {"smiles": "O=C(Cc1cccs1)NCCSc1c(-c2ccc(Cl)cc2)[nH]c2ccccc12", "inhibition": "30.7%"},
      {"smiles": "O/N=C\\c1ccccc1Oc1ccc(F)cc1", "inhibition": "8%"},
      {"smiles": "COc1ccc(N(C(=O)c2ccco2)C(C(=O)NC2CCCC2)c2cccs2)cc1OC", "note": "(stereo not given)", "inhibition": "2.7%"},
      {"smiles": "Cc1ccccc1N(C(=O)c1ccccn1)C(C(=O)NCc1ccccc1)c1ccncc1", "note": "(stereo not given)", "inhibition": "-21.2%"},
      {"smiles": "COc1cc2[nH]c(=S)nc(NCc3ccc(Cl)cc3)c2cc1OC", "inhibition": "-8.3%"},
      {"smiles": "Cc1cc(C)nc(N/N=C/c2ccccc2OCc2ccccc2)n1", "inhibition": "-24.5%"},
      {"smiles": "Cc1cc(C)nc(NC2=NCC(=O)N2CCc2c[nH]c3ccccc23)n1", "inhibition": "-8.6%"},
      {"smiles": "COc1cc(C(=O)NCCNC(=O)c2cc(OC)c(C)c(OC)c2)cc(OC)c1C", "inhibition": "-45.1%"},
      {"smiles": "Cc1ccc(C(=O)NC(=S)N2CCN(c3ccccc3F)CC2)cc1", "inhibition": "19.9%"},
      {"smiles": "CCCN1C/C(=C/c2ccc3c(c2)OCO3)C(=O)/C(=C/c2ccc3c(c2)OCO3)C1", "inhibition": "67.2% (active)"},
      {"smiles": "CCOc1ccccc1N(CC(=O)NCc1ccco1)C(=O)CCC(=O)Nc1nccs1", "inhibition": "-30.2%"},
      {"smiles": "COc1ccc(OC)c2c1C(=O)C(Cl)=C(Cl)C2=O", "inhibition": "93.8% (active)"},
      {"smiles": "CCN(CC(=O)NCc1ccc(Cl)cc1)C(=O)/C=C/c1ccc(Cl)c([N+](=O)[O-])c1", "inhibition": "-18.8%"},
      {"smiles": "Cn1c(SCC(=O)NCCc2ccccc2)nnc1C1CCCCC1", "inhibition": "-6.8%"},
      {"smiles": "CCOCCCNC(=O)c1ccc(N2CC3CC(C2)c2cccc(=O)n2C3)c(NC(=O)Nc2cccc(OC)c2)c1", "note": "(stereo not given)", "inhibition": "-1.7%"},
      {"smiles": "COC(=O)c1ccccc1NC(=O)Cn1cnc2cc(C)c(C)cc21", "inhibition": "-3.9%"},
      {"smiles": "Cc1cc(SCC(=O)c2cccs2)n2nc(C)c(-c3ccc(Cl)cc3)c2n1", "inhibition": "79.4% (active)"},
      {"smiles": "CN(CC(=O)Nc1ccc(Cl)c(Cl)c1)C1CCCCC1", "inhibition": "-29.4%"},
      {"smiles": "COc1ccc(C(=O)C2CCCN(Cc3cc(Cl)ccc3O)C2)c(OC)c1", "note": "(stereo not given)", "inhibition": "-3.1%"},
      {"smiles": "Cc1nn(-c2ccccc2)nc1C(=O)Nc1nnc(C(F)(F)F)s1", "inhibition": "54.4% (active)"},
      {"smiles": "Cc1cccc(/N=C/c2c(C)[nH]n(-c3ccccc3)c2=O)n1", "inhibition": "-8.3%"},
      {"smiles": "Cc1noc(-c2ccc(Cl)cc2)c1C(=O)O/N=C(\\N)c1ccc(C(C)(C)C)cc1", "inhibition": "84% (active)"},
      {"smiles": "CC1CCCCC1NC(=O)CCCn1c(=S)[nH]c2ccsc2c1=O", "note": "(stereo not given)", "inhibition": "-13.7%"},
      {"smiles": "O=C(CCl)Nc1c[nH]c(=O)[nH]c1=O", "inhibition": "-31.2%"},
      {"smiles": "O=C(Nc1ncccc1Cl)c1ccccc1F", "inhibition": "-31.4%"},
      {"smiles": "O=C(NC(=S)NCCc1ccccc1)c1ccco1", "inhibition": "-69.5%"},
      {"smiles": "COc1ccc(/C=C/c2c([N+](=O)[O-])c(=O)n(C)c(=O)n2C)cc1", "inhibition": "-2.9%"},
      {"smiles": "O=C(Nc1cc(S(=O)(=O)N2CCOCC2)ccc1N1CCOCC1)C1CCCO1", "note": "(stereo not given)", "inhibition": "-32.9%"},
      {"smiles": "O=C(/C=C/c1ccccc1)NCc1cccnc1", "inhibition": "-46%"},
      {"smiles": "Cc1ccc(NC(=O)CCc2nnc3ccc(N4CCC(C)CC4)nn23)nc1", "inhibition": "-3.1%"},
      {"smiles": "O=c1oc2ccccc2cc1-c1cn2ccccc2n1", "inhibition": "64.7% (active)"},
      {"smiles": "COc1cc(O)cc(O)c1C(=O)/C=C/c1ccccc1", "inhibition": "49.8% (active)"}
    ]}
  ]
}
